Screening results (PubChem)
An excerpt weighted towards active compounds, which were near 8.3% of everything screened.
HCMV antiviral – blocks human cytomegalovirus replication; HFF cells, HCMV-luciferase reporter, 72 h; active compounds read low; activity change, negative = inhibition, % at 57.5 µM; 410,000 tested, 4.5% active; in the data active = activity change below about -60%; inconclusive = no clear call, values can overlap the other calls; inactive = above about -39%
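Human foreskin fibroblasts infected with luciferase-reporter HCMV at MOI 1 PFU/cell, compounds at two doses. Luciferase measured 72 h post infection; normalized to buffer-only basal and Salinomycin (10uM) controls.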
FMDV inh – blocks foot and mouth disease virus | AID 1159524 | 410,000 tested, 1.2% active | FMDV antiviral cell-based qHTS | Potency, µM (top dose mostly 57.9 µM), for inactives: at the highest dose activity change, negative = inhibition, usual class: inhibitors; calls by dose curve; tested in HEK293T cells; note: read-out not given here; potency is the fitted concentration of half-maximal effect; nearly all actives have a fitted effect of over 45% in size
Giardia FBPA inh – blocks Giardia fructose-bisphosphate aldolase activity; A8B2U2; purified Giardia FBPA; Potency, µM (top dose mostly 59.6 µM), without a hit: at the top dose activity, negative = inhibition, hits mostly inhibitors; 290,000 tested, 0.71% active; note: potency is the fitted concentration of half-maximal effect; nearly all actives have a fitted effect of over 55% in size
Target sequence (A8B2U2 whole entry, looked up): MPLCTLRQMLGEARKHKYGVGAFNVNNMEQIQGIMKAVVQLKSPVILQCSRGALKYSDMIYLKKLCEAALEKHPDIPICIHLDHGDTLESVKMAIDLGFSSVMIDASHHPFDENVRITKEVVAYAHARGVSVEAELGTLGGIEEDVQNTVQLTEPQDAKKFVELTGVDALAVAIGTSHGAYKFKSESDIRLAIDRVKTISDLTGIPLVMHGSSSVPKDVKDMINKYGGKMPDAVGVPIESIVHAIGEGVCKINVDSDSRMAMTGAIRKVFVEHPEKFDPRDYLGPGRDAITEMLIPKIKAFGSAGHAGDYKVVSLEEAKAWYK
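Giardia FBPA (40 nM reagent) was preincubated 10 min at RT with compound (up to 57.5 uM final), then substrate plus GAPDH/TPI/NAD/arsenate coupling system with diaphorase/resazurin was added; resorufin fluorescence (525/598 nm) was read after 20 min.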
HCV inhibitor – HCV inhibition | Huh7.5.1 HCVcc-Cre infection, luciferase reporter, 44 h | Potency, µM (series often up to 41.8 µM), inactives show at the highest dose activity change, negative = inhibition, most hits filed as inhibitors | 340,000 tested, 3.4% active; note: potency is the fitted concentration of half-maximal effect
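HCVcc-Cre virus at an moi near 0.5 was added right after compound to cells cultured 4 h from seeding (1,000 cells/well). Luciferase activity was determined 44 h later, 15 min after substrate addition at RT.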
Lassa entry inh – Lassa virus entry inhibition; Lassa virus pseudotype entry inhibition, cell reporter; Potency, µM (doses to about 37.9 µM), for inactives: top-dose activity change, negative = inhibition, most hits filed as inhibitors; 300,000 tested, 1.2% active; calls by dose curve; tested in HEK293 cells; note: potency is the fitted concentration of half-maximal effect; nearly all actives have a fitted effect of over 50% in size
MARV entry inh – inhibitors of Marburg virus binding or cell entry. 300,000 tested, 1.8% active. AID 540276. Marburg virus pseudotyped entry inhibition, cell reporter. Potency, µM (top dose mostly 37.8 µM), without a hit: top-dose activity change, negative = inhibition, actives largely listed as inhibitors; calls by dose curve; tested in HEK293 cells; note: potency is the fitted concentration of half-maximal effect
The depositor's hits bear a star; ? = inconclusive; . = not tested or not shown; [ ] = remark or other dose. Unless noted, calls come from the whole dose curve; as a rule, active = well fitted curve in the direction sought with a large enough effect; inconclusive = small, poorly fitted or top-dose-only effect, or another doubt; inactive = no such curve, though single readings can be large; an effect the other way counts as inactive or inconclusive. % is set by controls: 0 for no effect and ±100 for the full control effect.

SMILES	HCMV antiviral	FMDV inh	Giardia FBPA inh	HCV inhibitor	Lassa entry inh	MARV entry inh
CCC1CCCCN1C(=O)Cn1c(=O)n(-c2ccccc2C(F)(F)F)c(=O)c2c(C)c(C(=O)N(C)C)sc21 (centres undefined)	8	-13%	.	.	-16%[46.1 µM]	.
Cc1ccc([C@H]2C[C@]34CN(Cc5ccccc5)S(=O)(=O)[C@H]3C[C@H]2O4)cc1	-88*	.	.	.	.	.
Cc1ccc(S(=O)(=O)CCNC(=O)Cc2ccc(Cl)cc2)cc1	-18	-2%	5%	-7%	-1%	7%[14.2 µM]
CC1=C(C(=O)Nc2cccnc2)C(c2cccc(Br)c2)n2nc(SCc3ccccc3)nc2N1 (centres undefined)	-1	-8%	.	.	?	-1%[46.1 µM]
O/N=C(\c1ccccn1)C1CC1c1ccccc1 (centres undefined)	-79*	17%	-8%	3%	?	6%[46.1 µM]
CC(C)(C)N(NC(=O)Nc1ccc(Cl)c(Cl)c1)C(=O)c1ccccc1	-80*	?	-3%	?	?	?
Cc1nnc(SCC(=O)Nc2cccc(S(=O)(=O)N(C)c3ccccc3)c2)s1	-6	?	-15%	7.1µM*	-6%	-19%
COCCNC(=S)N1C[C@H]2CON(C)[C@H]2C[C@H]1c1ccccc1Br	-11	.	.	.	.	.
Cc1ccccc1CS(=O)(=O)c1nnc([C@H](Cc2ccccc2)NC(=O)OC(C)(C)C)o1	-20	28µM*	-10%	4%	?	?
COc1ccc(-n2c(C)c(C(C)=O)c3cc(O)ccc32)cc1	-65*	-18%	-1%	-6%	.	-9%
CCOc1ccc2ccccc2c1/C=N/n1cncn1	-13	5%	-28%	11µM*	0%	3%
COc1ccc(Br)cc1CN(C)CC(=O)Nc1cccc(S(N)(=O)=O)c1	-39	10%	-2%	-8%	-14%	?
Nc1nc(NCc2ccco2)nc(N2CCOCC2)c1[N+](=O)[O-]	2	-12%	1%	-22%	-2%	-14%
Cc1cc(C)n(C(C)CC(=O)Nc2cccc(C#N)c2)n1 (centres undefined)	-9	-15%	.	.	?	.
Cc1ccccc1OCc1nc2c3cnn(-c4cccc(F)c4)c3ncn2n1	27	-17%	.	.	-1%[46.1 µM]	?
O=C(Nc1ccc2c(c1)OCO2)c1ccc(Br)c(S(=O)(=O)N2CCCC2)c1	-35	?	0%	?	?	?
CN1c2ccccc2-c2nc(SCC(=O)Nc3ccccc3C(F)(F)F)ncc2S1(=O)=O	7	-7%	.	.	?	.
Cn1cc(S(=O)(=O)N2CCCC2)cc1C(=O)Nc1ccc(C(F)(F)F)cc1	?	-23%	.	.	-15%[46.1 µM]	.
Cc1nnc(SCc2cccc([N+](=O)[O-])c2)[nH]c1=O	-81*	-8%	1%	-1%	-4%[46.1 µM]	21%[46.1 µM]
O=C(O)c1ccc(/C=C2\SC(=S)N(Nc3ccccc3)C2=O)cc1	-35	13%	-7%	-20%	-12%	?
O=C1C(Cl)=C(Nc2ccc3cn[nH]c3c2)C(=O)c2ccccc21	-100*	20µM*	?	4µM*	3.5µM*	?
C/C1=C\CC(C)(C)/C=C/C(=O)[C@@H](C)CCC[C@H](C)CC(=O)C1	-1	.	.	.	.	.
COc1ccc(-c2nc3ccccc3o2)cc1NC(=O)c1cccc2c(Cl)cccc12	21	5%	.	.	21%[46.1 µM]	6%[46.1 µM]
O=C(NCc1nnc2n1CCN(Cc1ccc(C(F)(F)F)cc1)CC2)c1cccc(F)c1	.	-12%	.	.	.	.
c1ccc(CNc2nc(NCc3ccccc3)c3ccccc3n2)cc1	.	?	-10%	?	10µM*	?
SMILES	HCMV antiviral	FMDV inh	Giardia FBPA inh	HCV inhibitor	Lassa entry inh	MARV entry inh
O=C(CSCc1cnn(-c2ccccc2)c1-n1cccc1)NCc1ccccc1F	-76*	-15%	.	.	-20%[46.1 µM]	0%[46.1 µM]
CCOc1ccc(S(=O)(=O)Nc2ccc3c(c2)CCCN3S(=O)(=O)c2ccc(C)cc2)cc1	-65*	3%	.	.	?	.
Cc1ccccc1CN1CCN2C=C(C(=O)NCC3CC3)OC2=NC1=O	11	.	.	.	.	.
CCc1nc2cc(C(=O)N3CCCN(C=O)CC3)cc(NC(=O)c3ccccc3OC)c2n1C	.	-1%	.	.	.	.
Fc1ccc(CSc2ncnc3sc4c(c23)CCCC4)cc1	72	-4%	.	11µM*	-11%	-18%
CCOc1cc(/C=C2\CN(C)C/C(=C\c3ccc(O)c(OCC)c3)C2=O)ccc1O	-100*	18µM*	?	22µM*	?	?
Cc1nn(S(=O)(=O)c2ccccc2)c(C)c1Sc1ccc([N+](=O)[O-])cc1	-85*	.	-7%	-18%	-13%	?
CC(=O)N1C(=O)NC(C)=C(C#N)C1c1ccccc1 (centres undefined)	.	.	.	.	.	-10%[14.2 µM]
CC(C)(C)n1nnnc1C(c1cccs1)N(Cc1ccccc1)Cc1cccnc1 (centres undefined)	-39	?	9%	-2%	3%	-7%
COc1ccc2oc(=O)c(C(=O)NCc3ccccc3)cc2c1	-13	2%	9%	-1%	25%[46.1 µM]	-6%[46.1 µM]
CCOC(=O)/C(=C\Nc1cccc(OCc2ccccc2)c1)NC(=O)c1ccccc1	-60*	.	.	.	.	.
CC(Sc1nn(-c2ccc(F)cc2)c(=S)s1)C(=O)c1c(N)n(C)c(=O)n(C)c1=O (centres undefined)	-33	?	.	?	-29%	-63%
CN(C(=O)/C=C/c1ccc([N+](=O)[O-])s1)c1ccccc1	?	?	4%	22µM*	.	.
Clc1cccc(-n2cc(-c3ccccc3)c3c(N4CCCCC4)ncnc32)c1	-19	?	.	.	2%[46.1 µM]	.
CCC1CCCCN1S(=O)(=O)c1ccc(C(=O)Nc2nnc(-c3ccccc3Cl)o2)cc1 (centres undefined)	.	-3%	?	?	?	?
COc1cc(NC(=O)O[C@@H]2C(=O)c3cc(Br)ccc3O[C@H]2c2ccc3c(c2)OCO3)cc(OC)c1OC	.	.	-1%	.	.	.
Cc1ccc(C)n1C1C(=O)N(Cc2ccc(Cl)nc2)c2ccccc21 (centres undefined)	-3	.	.	.	.	.
COc1ccc(C[C@H]2COC(=O)[C@@H]2Cc2ccc(OC3OC(CO)C(O)C(O)C3O)c(OC)c2)cc1OC (some centres undefined)	.	0%	0%	7.1µM*	-13%	-44%
Cc1cc(C)nc(N/N=C/c2cc3c(cc2[N+](=O)[O-])OCO3)n1	?	-19%	-17%	?	-3%[46.1 µM]	?
C=CCc1ccc(OCCOCCOc2ccc(C)cc2[N+](=O)[O-])c(OC)c1	11	?	1%	11µM*	-3%	?
Cc1ccc(-c2nn(-c3ccccc3)cc2/C=C/C(=O)Nc2nccs2)cc1	0	-2%	4%	?	-28%	?
